Test [1] can be described thus: antimalarial activity against Dd2 strain (AID 2302;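 active means growth inhibition above 50% at the single 2 µM test dose, taken to imply half-maximal potency below 2 µM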;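 further: 0% = DMSO untreated growth and 100% = chloroquine plus artemisinin killed control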). As to conditions: P. falciparum Dd2 in RBCs, LDH growth readout, 72 h; at 2 µM; active compounds read high.
Test [2] is described as follows: HepG2 cytotoxicity, primary screen, cytotoxicity control for P. falciparum antimalarial project, cell-based, ATP luminescence (AID 2303;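 active means inhibition above 50%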;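 further: 0% = DMSO wells and 100% = digitonin-killed cells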). As to conditions: HepG2 viability, 24-48 h, at 10 µM, active compounds read high.
In test [3] the target is L-lactate dehydrogenase (Plasmodium falciparum (isolate CDC / Honduras)) (UniProt Q27743). The test is described as follows: PfLDH activity inhibition – cell lysate, 3D7 strain, counter-screen for P. falciparum growth inhibition project (AID 2304).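 Further: 0% = vehicle and 100% = reference inhibitor.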 As to conditions: P. falciparum 3D7 crude extract, LDH APAD/NBT absorbance; at 2 µM; active compounds read high. (A counterscreen serves to expose hits that act by an unwanted route or on another target.)

Test [4] can be described thus: inhibition of 3D7 malaria parasite growth – strain 3D7 (AID 2306).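 Further: 0% = DMSO wells and 100% = chloroquine plus artemisinin control wells.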 As to conditions: P. falciparum 3D7 erythrocytic growth, LDH absorbance, 72 h; at 2 µM; active compounds read high.
For test [5], the target named is Calcium-dependent protein kinase 1 (Plasmodium falciparum (isolate 3D7)) (UniProt P62344). The test is described as follows: PfCDPK1 kinase inhibitors, biochemical, TCAMS library (AID 1159585; cut-off not given, nearly all actives have IC50 up to about 0.98 µM;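 further: inhibitors leave more ATP so luminescence rises with inhibition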). As to conditions: recombinant PfCDPK1, Kinase-Glo ATP depletion luminescence. (In general: Kinase-Glo measures the ATP left after a reaction by luminescence.)
Test [6] concerns the target Plasmodium falciparum protein kinase 6 (PK6, PF3D7_1337100) (UniProt Q8IDW1). Briefly: PfPK6 kinase inhibitors, biochemical, TCAMS library (AID 1159586). As to conditions: recombinant PfPK6, Kinase-Glo ATP depletion luminescence.
The target in test [7] is Protein kinase 7 (PK7), Plasmodium falciparum 3D7 (PF3D7_0213400) (UniProt Q7YTF7). The test is described as follows: inhibition of Plasmodium PK7 catalytic activity – biochemical, TCAMS antimalarial set, Kinase-Glo luminescence (AID 1159587). As to conditions: recombinant PfPK7, Kinase-Glo ATP depletion luminescence.
Test [8] concerns the target Calcium-dependent protein kinase 4 (Plasmodium falciparum (isolate 3D7)) (UniProt Q8IBS5). Briefly: PfCDPK4 kinase inhibitors, biochemical, TCAMS library (AID 1159588; cut-off not given, nearly all actives have IC50 up to about 0.91 µM). As to conditions: recombinant PfCDPK4, Kinase-Glo ATP depletion luminescence.

The structures appear in SMILES notation. Values without a mark were called inactive. For some of these results: Entries with a potency or affinity are not part of this list. Activity calls are given as the source filed them. Unless noted, how the calls were made is not given here.

Chain of Calcium-dependent protein kinase 1 (Plasmodium falciparum (isolate 3D7)) (P62344 whole entry, looked up): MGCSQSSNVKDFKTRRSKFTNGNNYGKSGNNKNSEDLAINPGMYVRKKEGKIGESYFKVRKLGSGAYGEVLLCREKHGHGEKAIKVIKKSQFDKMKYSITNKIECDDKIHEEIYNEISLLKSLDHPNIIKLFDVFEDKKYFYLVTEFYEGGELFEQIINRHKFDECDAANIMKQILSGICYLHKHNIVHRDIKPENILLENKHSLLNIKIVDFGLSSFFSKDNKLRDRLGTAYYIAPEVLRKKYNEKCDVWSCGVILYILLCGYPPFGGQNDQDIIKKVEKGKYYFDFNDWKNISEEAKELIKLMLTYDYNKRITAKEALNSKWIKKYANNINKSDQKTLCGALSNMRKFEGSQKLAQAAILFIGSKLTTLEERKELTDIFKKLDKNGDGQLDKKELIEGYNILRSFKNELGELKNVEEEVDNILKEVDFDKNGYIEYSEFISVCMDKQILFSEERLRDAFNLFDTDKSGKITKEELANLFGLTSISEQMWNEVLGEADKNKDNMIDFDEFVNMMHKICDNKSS
Chain of Calcium-dependent protein kinase 4 (Plasmodium falciparum (isolate 3D7)) (Q8IBS5 whole entry, looked up): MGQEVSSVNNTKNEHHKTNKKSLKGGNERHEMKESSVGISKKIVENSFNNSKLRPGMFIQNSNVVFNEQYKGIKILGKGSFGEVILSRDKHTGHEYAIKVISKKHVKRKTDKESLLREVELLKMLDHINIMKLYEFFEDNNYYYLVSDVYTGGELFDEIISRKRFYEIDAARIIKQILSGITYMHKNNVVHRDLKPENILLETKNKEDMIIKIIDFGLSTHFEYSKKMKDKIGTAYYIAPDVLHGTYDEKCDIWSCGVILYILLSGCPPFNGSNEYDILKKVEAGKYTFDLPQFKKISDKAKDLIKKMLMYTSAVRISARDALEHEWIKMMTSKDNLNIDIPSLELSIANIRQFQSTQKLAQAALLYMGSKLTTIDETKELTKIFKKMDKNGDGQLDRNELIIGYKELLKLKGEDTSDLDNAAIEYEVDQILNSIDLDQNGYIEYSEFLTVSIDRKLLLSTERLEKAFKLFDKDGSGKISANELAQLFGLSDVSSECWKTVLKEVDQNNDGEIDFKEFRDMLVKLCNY
Chain of Plasmodium falciparum protein kinase 6 (PK6, PF3D7_1337100) (Q8IDW1 1-305): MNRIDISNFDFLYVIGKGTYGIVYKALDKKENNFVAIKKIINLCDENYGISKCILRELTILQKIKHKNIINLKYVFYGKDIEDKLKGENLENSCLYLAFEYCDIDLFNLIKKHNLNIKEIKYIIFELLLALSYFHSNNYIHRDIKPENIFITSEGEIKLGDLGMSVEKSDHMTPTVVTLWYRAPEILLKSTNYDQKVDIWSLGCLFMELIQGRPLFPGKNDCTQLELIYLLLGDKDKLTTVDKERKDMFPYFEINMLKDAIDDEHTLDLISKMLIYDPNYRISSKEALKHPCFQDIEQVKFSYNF
Chain of Protein kinase 7 (PK7), Plasmodium falciparum 3D7 (PF3D7_0213400) (Q7YTF7 1-343): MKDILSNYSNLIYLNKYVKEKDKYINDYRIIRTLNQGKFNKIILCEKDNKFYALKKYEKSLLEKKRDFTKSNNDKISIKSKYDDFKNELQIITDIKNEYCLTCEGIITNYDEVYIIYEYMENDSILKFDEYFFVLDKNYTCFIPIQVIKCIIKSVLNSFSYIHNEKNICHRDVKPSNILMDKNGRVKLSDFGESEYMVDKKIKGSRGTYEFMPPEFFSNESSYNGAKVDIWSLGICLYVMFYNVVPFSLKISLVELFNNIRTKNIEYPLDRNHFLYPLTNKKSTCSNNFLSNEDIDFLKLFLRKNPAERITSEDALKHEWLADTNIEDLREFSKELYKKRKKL
Chain of L-lactate dehydrogenase (Plasmodium falciparum (isolate CDC / Honduras)) (Q27743 whole entry, looked up): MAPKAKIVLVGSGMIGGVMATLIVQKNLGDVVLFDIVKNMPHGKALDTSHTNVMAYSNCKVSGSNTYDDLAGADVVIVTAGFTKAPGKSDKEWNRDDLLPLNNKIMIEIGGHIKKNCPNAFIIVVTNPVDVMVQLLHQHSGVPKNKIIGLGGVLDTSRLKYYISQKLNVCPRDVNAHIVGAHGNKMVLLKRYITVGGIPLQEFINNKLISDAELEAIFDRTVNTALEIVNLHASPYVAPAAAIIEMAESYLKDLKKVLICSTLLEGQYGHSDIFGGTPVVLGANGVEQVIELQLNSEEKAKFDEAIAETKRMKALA

As for `Cc1[nH]c(C)c(-c2ccc(OCc3cc(C(F)(F)F)cc(C(F)(F)F)c3)nc2)c(=O)c1Cl`, the growth inhibition in test [1] was 96% (active); in test [4], 98% (active). The inhibition (usually the change of the read-out against control, counted positive when it falls) in test [2] is 19%; in test [3], -1%. The result in test [5], in test [6], in test [7] and in test [8] was inactive.

On to `O=C(CCc1cnc[nH]1)Nc1ccc(-c2ccc(-c3nc4ccccc4[nH]3)cc2)cc1`, for which the results for the growth inhibition in test [1] and in test [4] were 70% (active) and 98% (active), respectively. For the same compound, the inhibition was 46% in test [2] and 0% in test [3]. Moreover, the result in test [5], in test [6], in test [7] and in test [8] was inactive.

As to `CC1(C)CCC(=Cc2ccc(Cl)cc2)CC1(O)Cn1ccnc1` (stereo not given), the growth inhibition in test [1] is 74% (active); in test [4], 99% (active). Further, the inhibition in test [2] was 0%; in test [3], -4%. Besides, the result in test [5], in test [6], in test [7] and in test [8] was inactive.

On to `CCCCn1c(-c2ccco2)nc2c(c(=O)c3ccccc3n2C)c1=O`, for which the growth inhibition in test [1] is 64% (active); in test [4] it was 87% (active). The inhibition in test [2] is 11%; in test [3], -2%. Also, the outcome in test [5], in test [6], in test [7] and in test [8] was inactive.

`CC1=C(C(=O)Nc2ccccc2)C(c2ccc([N+](=O)[O-])cc2)n2ncc(C(=O)Nc3ccccc3)c2N1` (stereo not given): the growth inhibition was 68% (active) in test [1] and 86% (active) in test [4]. In addition, the inhibition is 9% in test [2] and -1% in test [3]. The result in test [5], in test [6], in test [7] and in test [8] was inactive.

With `O=C(Nc1cc(Cl)ccc1O)c1cc(-c2ccccc2O)no1`, the results for the growth inhibition in test [1] and in test [4] were 79% (active) and 95% (active), respectively. The values for the inhibition in test [2] and in test [3] were -7% and 2%, respectively. Besides, the result in test [5], in test [6], in test [7] and in test [8] was inactive.

`OCC1CCN(Cc2cccc(-c3ccc(-c4nc5ccc(F)cc5[nH]4)cc3)c2)CC1`: the growth inhibition in test [1] is 86% (active); in test [4], 101% (active). In addition, the inhibition is 11% in test [2] and 4% in test [3]. In addition, the outcome in test [5], in test [6], in test [7] and in test [8] was inactive.

As to `Cc1ccccc1C1CCN(C2CCC(NC(=O)c3ccc4c(c3)-c3nocc3C(C)O4)CC2)CC1` (stereo not given), the growth inhibition in test [1] was 37%; in test [4] it was 88% (active). For the same compound, the inhibition in test [2] was 68% (active); in test [3] it was 4%. Moreover, the result in test [5], in test [6], in test [7] and in test [8] was inactive.

As for `CN(c1ccccc1C(=O)Nc1ccccc1Oc1ccccc1)S(=O)(=O)c1ccccc1`, the growth inhibition in test [1] was 80% (active); in test [4], 90% (active). Moreover, the inhibition was 2% in test [2] and -2% in test [3]. The result in test [5], in test [6], in test [7] and in test [8] was inactive.

For the compound `c1ccc(Oc2ccc(Nc3ccnc4cc(-c5ccc(CN6CCNCC6)o5)ccc34)cc2)nc1`, the growth inhibition was 99% (active) in test [1] and 100% (active) in test [4]. Besides, the inhibition in test [2] was 7%; in test [3], -1%. Further, the result in test [5], in test [6], in test [7] and in test [8] was inactive.

Turning to `Cc1onc(-c2ccccc2)c1-c1nc(NCCC(c2ccccc2)c2ccccc2)no1`, the growth inhibition in test [1] is 78% (active); in test [4] it was 100% (active). Besides, the inhibition in test [2] is -4%; in test [3], -7%. The outcome in test [5], in test [6], in test [7] and in test [8] was inactive.

Take `Nc1nc(N)c2c(ccc3ccccc32)n1`: the growth inhibition in test [1] was 20%; in test [4] it was 98% (active). Also, the results for the inhibition in test [2] and in test [3] were 60% (active) and -1%, respectively. Besides, the result in test [5], in test [6], in test [7] and in test [8] was inactive.

Consider `Cc1cc(-c2ccc3c(c2)CCN(CCC2CCC(NC(=O)/C=C/c4cccc(F)c4)CC2)CC3)on1` (stereo not given), for which the growth inhibition in test [1] was 19%; in test [4] it was 95% (active). For the same compound, the inhibition in test [2] was 23%; in test [3], -10%. Besides, the result in test [5], in test [6], in test [7] and in test [8] was inactive.

On to `O=C(/C=C/c1ccc(Cl)c(Cl)c1)NCCCCCN1CCC(NC(=S)Nc2ccc(Cl)cc2)CC1`, for which the growth inhibition is 41% in test [1] and 99% (active) in test [4]. The values for the inhibition in test [2] and in test [3] were 62% (active) and -1%, respectively. Moreover, the result in test [5], in test [6], in test [7] and in test [8] was inactive.

`CCCCCCOc1ccc(C(N)=NCc2ccccc2)c2c1CCCC2`: the values for the growth inhibition in test [1] and in test [4] were 35% and 96% (active), respectively. In addition, the values for the inhibition in test [2] and in test [3] were 62% (active) and -3%, respectively. Moreover, the result in test [5], in test [6], in test [7] and in test [8] was inactive.

`Cc1cc(NC(c2ccc(Cl)cc2)c2ccc3cccnc3c2O)no1` (stereo not given): the growth inhibition in test [1] was 26%; in test [4] it was 88% (active). In addition, the results for the inhibition in test [2] and in test [3] were 50% (active) and 5%, respectively. Also, the outcome in test [5], in test [6], in test [7] and in test [8] was inactive.

For `O=C(Cc1cccc(Cl)c1)Nc1cccc(-c2c[nH]c3nc(Nc4ccccc4)ncc23)c1`, the growth inhibition in test [1] was 70% (active); in test [4], 99% (active). For the same compound, the inhibition in test [2] is 5%; in test [3], -2%. Moreover, the outcome in test [5], in test [6], in test [7] and in test [8] was inactive.

On to `O=C(NCCCCN1CCC(c2ccc3ccccc3c2O)CC1)c1ccc(-c2ccc(Cl)cc2)cc1`, for which the growth inhibition in test [1] is 99% (active); in test [4] it was 101% (active). Also, the inhibition in test [2] was 84% (active); in test [3], -2%. Also, the outcome in test [5], in test [6], in test [7] and in test [8] was inactive.

Regarding `Nc1nc(N)c2c(ccc3nccc32)[nH]1`, the growth inhibition was -1% in test [1] and 88% (active) in test [4]. Moreover, the figures for the inhibition in test [2] and in test [3] were 58% (active) and 8%, respectively. Also, the result in test [5], in test [6], in test [7] and in test [8] was inactive.

As to `COc1ccccc1-c1csc(C(=O)NCC2CCN(Cc3ccc(C(C)C)cc3)C2)c1` (stereo not given), the growth inhibition in test [1] is 6%; in test [4], 81% (active). Moreover, the inhibition in test [2] is 24%; in test [3], 1%. The outcome in test [5], in test [6], in test [7] and in test [8] was inactive.

The record behind these values is PubChem BioAssay.
